Measured values taken from PubChem BioAssay (NCATS).
For part of these data: Entries with a potency or affinity are not part of this list. Activity calls are given as the source filed them.

Tests used:
[1] = Ebola virus entry assay, reporter ratio channel; AC50: Channel type: primary unless noted; outcome: Channel type: primary unless noted
[2] = Ebola virus entry assay, blue channel (ratio component)
[3] = Ebola virus entry cell assay, ratio channel
[4] = Ebola virus entry reporter assay, green channel fluorescence

Structure (SMILES)	outcome [1]	outcome [2]	outcome [3]	outcome [4]
CC1(C)OC[C@@H]2O[C@@]3(C(=O)O)OC(C)(C)O[C@H]3[C@@H]2O1	inactive	inactive		
COP(=O)(OC)OC(c1ccc(Cl)cc1)P(=O)(OC)OC (centres undefined)	inactive	inactive		
CCCCCCCCCCCCOCCO	inactive	inactive		
CC(C)C(=O)Nc1cccc(C(F)(F)F)c1	inactive	inactive		
CCN(CC)CCNC(=O)c1cc(S(C)(=O)=O)ccc1OC	inactive	inactive		
CC(C)(C)NCC(O)COc1ccccc1OCC1CCCO1 (centres undefined)	inactive	inactive		
CCO[C@H](Cc1ccc(OCCc2ccc(OS(C)(=O)=O)cc2)cc1)C(=O)O	inactive	inactive		
NCC(=O)CCC(=O)O	inactive	inactive		
Cn1c(=O)c2c(ncn2CC(=O)O)n(C)c1=O	inactive	inactive		
Nc1ncnc2c1ncn2[C@@H]1O[C@H](CO)[C@@H](O)[C@H]1O	inactive	inactive		
CC(=O)Nc1ncc([N+](=O)[O-])s1	inactive	inactive		
Cn1c(=O)c2[nH]cnc2n(C)c1=O	inactive	inactive		
COc1ccc(O)cc1	inactive	inactive		
Cc1cc(CCCOc2c(C)cc(-c3noc(C(F)(F)F)n3)cc2C)on1	inactive	inactive		
CN/C(=C\[N+](=O)[O-])NCCSCc1csc(CN(C)C)n1	inactive	inactive	inactive	
NC(=O)COCCN1CCN(C(c2ccccc2)c2ccc(Cl)cc2)CC1 (centres undefined)	inactive	inactive	inactive	inactive
CO[C@@]1(NC(=O)Cc2cccs2)C(=O)N2C(C(=O)O)=C(COC(N)=O)CS[C@@H]21	inactive	inactive	inactive	inactive
